In all, about 330,000 compounds went through this assay and about 1,900 (0.58%) were called active. About 4% were inconclusive and are not listed. Cut-off read from the data, not from the text of the source: inconclusive = inhibition above about 70% without an active follow-up result; inactive = below that. A selection follows. Measured potencies and affinities stand elsewhere. Where a SMILES comes first, the peptide text is derived from it. [ ]: non-standard residue; d: D form. The star is where a group is joined. ξ: configuration not given here. Cbz = O=C(OCc1ccccc1)*; ξS = NC(CO)C(=O)O
Assay: M. tuberculosis growth inhibition, HTS (AID 449762);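 note: bacterial growth assessed after seven days of incubation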
Conditions: M. tuberculosis H37Rv growth inhibition, 7H9 media; at 25 µM; stronger effect = higher value

Row | SMILES | inhibition
1 | Cc1ccc2nc(CSc3nnc(-c4ccncc4)n3C)cc(=O)n2c1 | -4.97% (inactive)
2 | CCc1nc(SCc2nnc(-c3ccc(C)cc3)o2)c2c(C)c(C)sc2n1 | -15.8% (inactive)
3 | O=C1NCC(c2ccccc2)C1C(=O)N/N=C\c1ccc(-c2cccc(Cl)c2Cl)o1 (stereo not given) | 24.5% (inactive)
4 | O=C1NCC(c2ccccc2)C1C(=O)N/N=C/c1ccc(Cl)s1 (stereo not given) | -0.33% (inactive)
5 | COCCNC(=O)C1CC2Cn3c(nc4cc(Cl)c(Cl)cc43)C2N1C (stereo not given) | 2.07% (inactive)
6 | O=C(NCC1CCCO1)c1cc([N+](=O)[O-])ccc1N1CCC(Cc2ccccc2)CC1 (stereo not given) | 32.2% (inactive)
7 | CCNC(=O)C(Cc1ccccc1)NC(=O)OCc1ccccc1 (stereo not given) | -4.3% (inactive)
8 | CCOC(=O)CNC(=O)C(CO)NC(=O)OCc1ccccc1 (stereo not given) (Cbz-[ξS]-Gly-OEt) | 5.25% (inactive)
9 | COc1cc(OC)cc(C(=O)N[C@H](C(=O)Nc2ccc(NC(C)=O)cc2)C(C)C)c1 | -0.98% (inactive)
10 | O=c1c(Cc2ccccc2)c(O)ccn1Cc1ccc2c(c1)OCO2 | 3.04% (inactive)
11 | O=C(Nc1cc(=O)[nH]c2ncnn12)c1ccco1 | -17.4% (inactive)
12 | O=C(Nc1cc(=O)[nH]c2nc(-c3ccccc3)nn12)c1ccc(Cl)cc1 | -2.49% (inactive)
13 | COCCN(C(=O)COC(=O)/C=C/c1ccc(C)o1)c1c(N)n(Cc2ccccc2)c(=O)[nH]c1=O | -11.7% (inactive)
14 | COc1ccccc1N1CCN(C(=O)C2CC=CCC2C(=O)O)CC1 (stereo not given) | -1.32% (inactive)
15 | COc1cccc2c1OCC(C(=O)O)C2 (stereo not given) | -0.01% (inactive)
16 | Cc1ccc(C)c(NC(=S)N(C)C)c1 | 1.85% (inactive)
17 | Cc1ccc(C)c(NNC(=O)C(=O)NNc2cc(C)ccc2C)c1 | 52.8% (inactive)
18 | O=C(Nc1cccc(S(=O)(=O)N2CCCCC2)c1)c1ccc2ncsc2c1 | -3.33% (inactive)
19 | CC(=O)c1cccc(NC(=O)c2ccc(S(=O)(=O)N3CCCCC3)cc2)c1 | -2.95% (inactive)
20 | COc1ccc(N(C(=O)Cn2cnc3ccccc32)C(C(=O)NC2CCCCC2)c2ccccc2)cc1 (stereo not given) | 0.85% (inactive)
21 | COc1ccc(NS(=O)(=O)c2cccc(NC(=O)CNC(C)=O)c2)cc1 | 3.07% (inactive)
22 | CN1C(=O)Cn2c1nc1ccccc12 | 6.02% (inactive)
23 | Cc1ccc(C(O)c2nc3ccccc3n2C)cc1 (stereo not given) | 6.67% (inactive)

Row | SMILES | inhibition
24 | Cc1cccc(C)c1NC(=S)N(CCN(C)C)C(C)c1ccccn1 (stereo not given) | -5.58% (inactive)
25 | CN(Cc1cccs1)C(=O)CCc1c[nH]c2ccccc12 | 4.68% (inactive)
26 | COC(=O)c1ccc(CSc2nc(C(F)F)cc(C)c2C#N)o1 | -2.24% (inactive)
27 | COC(=O)c1ccc(CSc2ncnc3ccccc23)o1 | -4.26% (inactive)
28 | O=C(NNc1ncnc2ccccc12)c1cccc(Cl)c1 | -0.01% (inactive)
29 | CN(Cc1cccc(F)c1)C(=O)c1cccc(S(=O)(=O)N2CCN(Cc3ccccc3)CC2)c1 | -18.2% (inactive)
30 | Cc1ccc(CNC(=O)c2ccc(NC(=O)C3=CSCCO3)cc2)cc1 | -1.39% (inactive)
31 | O=C(Nc1ccc(C(=O)NCc2ccc(F)cc2)cc1)C1=CSCCO1 | -4.67% (inactive)
32 | Cc1nc(-c2ccccc2)sc1C1(C)CC(c2ccc(C#N)cc2)=NO1 (stereo not given) | -2.7% (inactive)
33 | Cc1nc(-c2ccc(Cl)cc2)sc1C1(C)CC(c2ccc(Cl)cc2)=NO1 (stereo not given) | 0.85% (inactive)
34 | c1ccc(-c2cc3ccccc3cn2)cc1 | 12.7% (inactive)
35 | Cc1cnc(NC2=NCCC2)s1 | 4.98% (inactive)
36 | CCCNC(=O)c1ccc(COc2ccc(C(C)(C)C)cc2)o1 | 1.87% (inactive)
37 | COc1ccccc1NC(=O)c1nn(-c2ccccc2)ccc1=O | 5.5% (inactive)
38 | CN(CC(=O)NC(=O)NCc1ccco1)Cc1nc2ccccc2c(=O)[nH]1 | -5.09% (inactive)
39 | O=C(OC(C(=O)NCc1ccc2c(c1)OCO2)c1ccccc1F)c1ccco1 (stereo not given) | 2.01% (inactive)
40 | C/C(CC(=O)Nc1ccc2c(c1)OCCO2)=N\NC(=O)c1ccccc1Cl | 5.1% (inactive)
41 | COc1ccccc1C(=O)N/N=C(\C)CC(=O)Nc1ccc2c(c1)OCCO2 | 1.17% (inactive)
42 | CC(C)(C)c1ccc(C(=O)NCCCNC(=O)c2ccccn2)cc1 | 8.46% (inactive)
43 | COC(=O)c1c(NC(=O)CCC(=O)O)sc2c1CCCCC2 | 19.9% (inactive)
44 | Nc1nc(Nc2ccccc2)nc(NC2CCCCC2)c1[N+](=O)[O-] | 29.1% (inactive)
45 | COc1ccc(OC)c(Nc2nc(N)c([N+](=O)[O-])c(NC3CCCCC3)n2)c1 | -3.37% (inactive)
